RGS4 inhibitor = inhibitors of human regulator of G protein signaling 4 | P49798 | Transcreener GDP fluorescence polarization, RGS4-accelerated GTP hydrolysis | Potency, µM (top dose mostly 114 µM), usual class: inhibitors | actives 0.039% (n = 390,000) | AID 504845; further: nearly all actives have a fitted effect of over 75% in size
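MLSMR compounds (23 nl, pin-transferred) preincubated 10 min at room temperature with a 500nM (2x) first reagent, then RGS4 at 900nM (2x) plus Transcreener GDP mix added; fluorescence polarization (620/688 nm) read before and after 90 min at 30 °C.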
KCNH2 3.1 block = KCNH2 3.1 (human) potassium channel inhibition | U2OS KCNH2 3.1, thallium flux FluxOr; stronger effect = lower value | activity change, % (tested at about 1.8 µM) | actives 0.95% (n = 340,000) | AID 720553;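 active means maximum activity change below -70%; inconclusive means maximum activity change from -70% to -50%; inactive means maximum activity change above -50%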;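 further: thallium influx rate constant from kinetic fluorescence after stimulation buffer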
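Steps: virus added to U2OS suspension (4 h, RT, dark); medium with 10% FBS added, cells plated, 37 C overnight; FluxOr/Red40 loading buffer 45 min RT; stimulation buffer, 2 min kinetic read; rate constant normalized.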
Pin1 inhibitor = inhibitors of human Pin1; Q13526; Potency, µM (highest dose often 115 µM), usual class: inhibitors; Pin1 FP peptide displacement, HiFluor488, 10 min; AID 504891; actives 0.009% (n = 390,000); active means well fitted inhibition curve with a large enough effect in the polarisation, with a control signal flat, not every such curve was filed as active; inconclusive means small, poorly fitted or top-dose-only effect, or effect the other way, or a change in a side signal; inactive means no such curve, though single readings can be large or run the other way; the % refers to the polarisation
Target sequence (Q13526 whole entry, looked up): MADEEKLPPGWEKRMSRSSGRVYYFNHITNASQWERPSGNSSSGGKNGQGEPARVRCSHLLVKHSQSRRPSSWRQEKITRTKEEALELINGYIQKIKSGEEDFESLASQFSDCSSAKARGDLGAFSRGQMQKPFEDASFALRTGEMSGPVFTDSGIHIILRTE
KAT2A inh = blocks human GCN5L2 histone acetyltransferase; Q92830; GCN5L2 HAT assay, ThioGlo1 CoA-SH fluorescence; Potency, µM (doses to about 58.9 µM), hits mostly inhibitors; actives 0.21% (n = 390,000)
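GCN5L2 (20 nM) in 50mM HEPES pH 7.5, 0.1mM EDTA, 0.01% Tween-20 preincubated 15 min with compounds at room temperature. Reaction started with H3(1-25) 75uM, acetyl-CoA 70uM, ThioGlo1 50uM; CoA-thiol fluorescence (Ex340/Em540) read at 0 and 20 min.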
Tb PGK inh = inhibitors of T. brucei phosphoglycerate kinase; PGK/GAPDH coupled, Kinase-Glo luminescence, 60 min; P07378; Potency, µM (top dose mostly 57.5 µM), actives largely listed as inhibitors; actives 0.043% (n = 380,000); AID 602233; further: nearly all actives have a fitted effect of over 60% in size
Target sequence (P07378 whole entry, looked up): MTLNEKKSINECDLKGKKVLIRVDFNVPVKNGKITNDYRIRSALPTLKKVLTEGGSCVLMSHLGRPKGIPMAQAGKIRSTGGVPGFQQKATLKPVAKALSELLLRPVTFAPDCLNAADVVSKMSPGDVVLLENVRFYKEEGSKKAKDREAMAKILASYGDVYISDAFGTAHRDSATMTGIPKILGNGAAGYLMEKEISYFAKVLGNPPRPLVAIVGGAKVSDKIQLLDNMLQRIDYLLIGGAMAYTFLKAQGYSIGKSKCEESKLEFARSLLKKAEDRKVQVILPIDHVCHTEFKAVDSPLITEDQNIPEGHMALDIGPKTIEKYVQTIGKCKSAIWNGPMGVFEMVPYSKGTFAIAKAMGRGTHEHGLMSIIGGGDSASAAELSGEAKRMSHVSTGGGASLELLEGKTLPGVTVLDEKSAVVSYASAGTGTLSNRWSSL
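Luminescent ATP detection (Kinase-Glo Plus) follows a 60-minute room-temperature incubation, with wells lacking PGK as controls. Buffer: 100 mM TEA (pH 7.6), 5 mM MgCl2, 0.01% Tween-20. Coupling enzyme GAPDH (100 nM final) supplies unstable 1,3-BPG in-well.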
KCNH2 WT inh = inhibitors of human wildtype KCNH2 potassium channel; U2OS, BacMam KCNH2, thallium flux FluxOr; stronger effect = lower value; Q12809; AID 720551; activity change, % at 1.84 µM; actives 0.37% (n = 340,000);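 active means maximum activity change below -70%; inconclusive means maximum activity change between -70% and -50%; inactive means maximum activity change above -50%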
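U2OS cells transduced with wild-type KCNH2 virus are loaded with FluxOr dye for 45 min, and thallium flux is measured in kinetic reads before and after stimulation buffer. Rate constants are normalized to DMSO controls.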
Numbers stand for hits; - = inactive; ? = inconclusive; . = no result given; [ ] = dose if it differs, or a comment. This is a sample that favours compounds with a hit; in the whole collection about 1.2% have one here. Unless noted, the call rests on the fitted dose curve; in most records, active means well fitted curve in the direction sought with a large enough effect; inconclusive means small, poorly fitted or top-dose-only effect, or another doubt; inactive means no such curve, though single readings can be large; an effect the other way counts as inactive or inconclusive.

SMILES	RGS4 inhibitor	KCNH2 3.1 block	Pin1 inhibitor	KAT2A inh	Tb PGK inh	KCNH2 WT inh
COc1ccc(C2Nc3ccccc3C(=O)N2Cc2ccco2)cc1COc1ccc([N+](=O)[O-])cc1 (configuration not stated)	-	-80	-	-	-	-
COc1ccc(NC(=O)COC(=O)COc2cccc(Br)c2)cc1OC	-	-	-	-	-	-
Cc1noc(C)c1CSCC(=O)N1CCN(c2ccc([N+](=O)[O-])cc2)CC1	-	-72.7	-	-	-	-
O=C(c1cccc(F)c1)N1CCC2(CCN(Cc3cc(C(F)(F)F)cc(C(F)(F)F)c3)CC2)CC1	.	.	.	-	.	.
O=C(CCN1CCN(C/C=C/c2ccccc2)CC1)Nc1ccccc1F	-	-102	-	-	-	-
Cc1cc(CN2CCC(n3nccc3NC(=O)c3ccccc3Cl)CC2)cc(C)c1O	-	-77.0	-	-	-	-
C=C1CCN(C(Cc2ccccc2)C(=O)O)S(=O)(=O)c2ccccc21 (configuration not stated)	-	.	-	.	.	.
O=C(Oc1ccccc1)N1CCC2(CCCN(c3ncccn3)C2)CC1	.	.	.	-	.	.
CCOc1ccc(Br)cc1S(=O)(=O)Nc1cccc(S(=O)(=O)N2CCOCC2)c1	-	-	-	.	-	-223.1
O=C(c1ccc2c(c1)OCO2)C1CCCN(Cc2ccc3cccc(F)c3n2)C1 (configuration not stated)	-	-101	-	-	-	-
CCCCCCNCC(=O)N1CCC(Cc2ccccc2)CC1	-	-101	-	-	-	-
Cc1nnc2c3ccccc3c(-c3cccs3)nn12	-	-85.1	-	-	-	-
Cc1ccccc1-c1nc(CN2CCC(C(=O)NCCC3=CCCCC3)CC2)c(C)o1	-	-70.8	-	-	-	-77.8
CCOc1c2ccc(C(=O)N[C@H](C)C3CCCCC3)cc2nn1CC	-	-	-	0.89µM	-	-
c1ccc2c(c1)OCCc1c-2[nH]c2ccccc12	-	-	-	-	-	-
CCOc1ccccc1CNC(=O)c1sc2ncccc2c1-n1cccc1	-	.	-	-	-	.
COc1cc(OC)cc(-c2nc(-c3ccccc3OC)no2)c1	-	-	-	-	-	-
CCN1CCN(C(=O)/C(=C/c2cccs2)NC(=O)c2ccc(C)c(C)c2)CC1	-	-	-	-	-	-100
CCOC(=O)/C(C#N)=C1/C=CN(Cc2ccccc2)C=N1	-	-	-	-	-	-248.8
COc1ccc(C)cc1NS(=O)(=O)c1cc(Br)cc2c1N(C(C)=O)C(C)C2 (configuration not stated)	-	.	-	-	-	.
O=C(NC1CCCc2ccccc21)c1cncc(Br)c1 (configuration not stated)	-	-71	-	-	-	-
O=C(Nc1nc(-c2nc3ccccc3s2)cs1)C1COc2ccccc2O1 (configuration not stated)	-	-83	-	-	-	-
C=C1c2cccc(O)c2C(O)=C2C(=O)[C@]3(O)C(O)=C(C(N)=O)C(=O)C(N(C)C)C3C(O)C12 (some centres not stated)	.	.	.	10µM	.	.
CCc1ccc(CSc2nc(-c3ccccc3OC)nc3c2Cc2c(CO)cnc(C)c2O3)cc1	-	.	-	-	-	.
CC1=C/C(=C(\c2ccc(O)c(C)c2)c2ccccc2S(=O)(=O)O)C=CC1=O	-	-	?	-	-	-
SMILES	RGS4 inhibitor	KCNH2 3.1 block	Pin1 inhibitor	KAT2A inh	Tb PGK inh	KCNH2 WT inh
CSc1ncccc1C(=O)OC(C)C(=O)Nc1cccc(S(=O)(=O)N2CCOCC2)c1 (configuration not stated)	-	-	-	-	-	-315
O=S1(=O)N=C(OCc2ccccc2)c2ccccc21	.	.	-	.	.	.
CC(=O)NCC1CCCN(C(=O)c2oc3c(F)cccc3c2C)C1 (configuration not stated)	-	-126	-	-	-	-
COc1ccc(OC)c(Nc2nc(-c3ccc(C)cc3)nc3ccccc23)c1	-	.	-	25.1µM	-	.
CC(C)(C)c1ccccc1NC(=O)CN1C(=O)NC2(CCCCCC2)C1=O	-	-	-	-	-	-169.9
CCn1cnc2cc(NCc3ccc(Br)cc3)ccc21	-	-	-	-	-	-
COc1ccc(C[C@H]2CN3C(=NC[C@H]3C)N2CCNC(=O)c2ccc(C)c(Br)c2)cc1	-	-75.8	-	-	-	-
CN(C)CCCN(C(=O)c1ccco1)c1nc(-c2ccc(Cl)cc2)cs1	-	-80	-	-	-	-
CC(C)N(CCC(=O)c1ccc2ccccc2c1)Cc1ccccc1	0.67µM	-	?	?	-	-
CN(C)CC(O)c1ccc(C=Cc2ccc(Cl)cc2)cc1 (configuration not stated)	-	-110.4	-	.	-	-
Cc1ccc(NC(=O)CN(C)Cc2nc3ccccc3c(=O)[nH]2)c(Br)c1	-	-	-	-	-	-
COc1ccc(NC(=O)c2cc(-c3ccco3)on2)c(OC)c1	-	-	-	-	-	-
CC(=O)c1ccc(NC(=O)CCc2c(C)nc3c(c2C)c(=O)n(C)c(=O)n3C)cc1	-	.	-	-	-	.
COCC(=O)N1CCC2(CC1)CCN(C(c1ccccc1)c1ccccc1)CC2	.	.	.	-	.	.
CCC12CCCN3CCc4c(n(c5ccccc45)C(O)(C(=O)OC)C1)C32 (configuration not stated)	-	-	?	-	-	-
CCCCCN1CSC(=S)N(Cc2ccccc2)C1	-	-	-	-	-	-74
CC(C)CN1CCC(=O)N([C@H](COc2ccccc2)Cc2ccccc2)CC1	-	-89.6	-	-	-	-
CCC(CC)C(=O)Nc1ccc(OCc2cc(=O)n3c4c(sc3n2)CCCC4)cc1	-	.	-	-	-	.
Cc1nn(-c2nc3ccccc3[nH]2)c(N)c1-c1ccc(Cl)cc1	-	-83.5	-	-	-	-
C[C@H]1C=C(C(=O)NCc2nc3ccccc3[nH]2)O[C@@H](OCc2ccc(CO)cc2)C1	-	-	-	-	-	-
NC(=O)CC(NC(=O)c1ccccc1)c1ccc(NC2CCN(Cc3ccccc3)CC2)c([N+](=O)[O-])c1 (configuration not stated)	-	-	-	-	-	-
Cc1ccc(C(=O)C2(C)C3c4cc(Br)ccc4OC(=O)C32C(=O)c2ccco2)cc1 (configuration not stated)	-	-114	-	-	-	-
COc1cc(O)c(C(CCN2CCCC2)c2ccc3c(c2)OCO3)c(OC)c1 (configuration not stated)	-	.	-	-	-	.
CCOc1ccc(NC(=O)N(Cc2c[nH]c3ccccc23)C2CCCCCC2)cc1	-	.	?	-	-	.

Screening results as filed in PubChem.
